This is a sample that favours compounds with a hit; in the whole collection about 22% have one here.
CYP2C19 activ: human CYP2C19 activators, primary screen, biochemical, luminescence | 96,000 tested, under 10 active | recombinant CYP2C19, luciferin-H EGE luminescence; hits give high values; 0 = fully inhibited enzyme, 1 = untreated enzyme | Cytochrome P450 2C19 (Homo sapiens), P33261 | activation factor at 5 µM;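 active = activation factor of at least 2 at 5 µM in the primary screen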;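 note: 0 = wells with 2.5 mM tranylcypromine and 1 = vehicle-only wells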
Target sequence (P33261 whole entry, looked up): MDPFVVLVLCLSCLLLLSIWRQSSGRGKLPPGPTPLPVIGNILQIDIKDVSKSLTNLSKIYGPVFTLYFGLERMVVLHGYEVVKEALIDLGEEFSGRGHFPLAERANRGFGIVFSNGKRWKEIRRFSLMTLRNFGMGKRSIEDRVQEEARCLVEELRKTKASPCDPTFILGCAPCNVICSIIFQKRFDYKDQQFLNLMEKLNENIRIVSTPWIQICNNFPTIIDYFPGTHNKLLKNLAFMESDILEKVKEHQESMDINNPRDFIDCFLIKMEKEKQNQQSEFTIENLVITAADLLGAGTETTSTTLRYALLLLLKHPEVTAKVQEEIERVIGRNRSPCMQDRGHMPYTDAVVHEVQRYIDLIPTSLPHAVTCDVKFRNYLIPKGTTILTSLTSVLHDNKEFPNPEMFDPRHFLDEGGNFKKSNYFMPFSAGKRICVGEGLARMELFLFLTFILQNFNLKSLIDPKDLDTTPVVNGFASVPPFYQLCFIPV
CYP2C19 inhib: blockers of cytochrome P450 2C19 activity – biochemical, luminescence, ADME assay, primary screen; inhibition, % at 5 µM; AID 778, 2007; CYP2C19 Supersomes, luciferin-H EGE luminescence, 30 min; P33261; hit rate 21% among 96,000;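 active = CYP2C19 inhibition above a set limit at 5 µM in the primary screen, cut at about 50% in these data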;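 note: plate controls were negative control wells for no effect and 2.5 mM tranylcypromine positive control for full effect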
Measles CPE: compounds protecting cells from measles virus cytopathic effect, primary screen, measles RdRp inhibitor project, single point, MLSMR library, absorbance; Measles virus-infected cells, CPE protection; hit rate 1.5% among 140,000; AID 841, 2007; protection (pct of control), % at 4 µM; in the data active = protection mostly above about 24%, no sharp cut-off; inactive = mostly below about 26%
CYP2C9 activ: human CYP2C9 activators, primary screen, biochemical, luminescence; activation factor at 5 µM; recombinant CYP2C9, luciferin-H conversion; hits give high values; factor 1 = untreated enzyme, 0 = blocked; AID 1024, 2008; hit rate 1.4% among 96,000;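 active = activation factor of 2 or more for CYP2C9 at a 5 µM dose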;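 note: 0 = sulfaphenazole-blocked wells and 1 = vehicle-only wells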
CYP2C9 inh: blockers of cytochrome P450 2C9 activity – biochemical, luminescence, ADME assay, primary screen | inhibition, % at 5 µM | AID 777, 2007 | CYP2C9 Supersomes, luciferin-H conversion | hit rate 20% among 96,000 | P11712;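 active = blocking of liver enzyme CYP2C9 beyond about 50% at 5 µM, limit read from the data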
An asterisk follows results filed as active; nt = no result given.

SMILES | CYP2C19 activ | CYP2C19 inhib | Measles CPE | CYP2C9 activ | CYP2C9 inh
CSc1nnc(C)c(/C=C/Nc2ccc(C)cc2)n1 | 1 | -5 | 11 | 1 | 1
CCOC(=O)c1ccc(NC(=O)Oc2ccccc2)cc1 | 0.8 | 20 | 4 | 0.9 | 10
CCCn1nnc(NC(=O)c2ccc(-c3ccccc3)cc2)n1 | 0.8 | 25 | 0 | 0.9 | 7
CC(C)NC(=O)c1cc2cc(Br)ccc2oc1=O | 0.4 | 61* | 18 | 0.5 | 50*
CCOC(=O)N1CCN(C(=O)c2ccc(OC)c(OC)c2)CC1 | 1 | 3 | 4 | 1 | -2
O=S(=O)(C=C(c1ccccc1)c1ccccc1)c1ccccc1 | 0.3 | 66* | 9 | 0.7 | 32
CCCCN1CNC(=S)N(CCc2ccccc2)C1 | nt | nt | 7 | nt | nt
CCCN(CCC)S(=O)(=O)c1ccc(NS(=O)(=O)c2ccc(F)cc2)cc1 | 0.5 | 46 | 9 | 0.1 | 92*
COc1cccc(C2=CC(c3ccc(N(C)C)cc3)n3nnnc3N2)c1 (stereo unspecified) | 1.1 | -11 | 2 | 1.1 | -9
CCn1c(SCC(=O)c2ccccc2)nnc1-c1cccs1 | 0.3 | 69* | 20 | 0.8 | 16
COc1ccc(Br)cc1CNC(=O)C1CCN(S(=O)(=O)N2CCCC2)CC1 | 0.8 | 22 | 6 | 2.6* | -164
Cc1noc(C)c1COc1cccc(C(=O)N2CCN(C/C=C/c3ccccc3)CC2)c1 | 0.1 | 90* | 9 | 0.1 | 88*
CN(CC(=O)N1CCN(c2ccccn2)CC1)S(=O)(=O)c1ccc2ccccc2c1 | 0.7 | 26 | 26 | 2.7* | -172
CCOC(=O)N1CCN(CCC(=O)Nc2ccc(Br)cc2)CC1 | 0.1 | 92* | 23 | 0.1 | 95*
C=CCOc1ccc2c(c1)C(=NO)c1cc(OCC=C)ccc1-2 | 0.7 | 33 | 18 | 0.2 | 82*
COc1ccc(S(=O)(=O)N(CCCN2CCOCC2)Cc2ccc(OC)c(OC)c2)cc1 | 0.1 | 89* | 3 | 0.8 | 17
O=C(c1ccccc1S(=O)(=O)NCc1ccccc1)N1CCCCC1 | 0.1 | 89* | 6 | 0.5 | 48
CCOC(=O)N1CCC(NC(=O)c2cccc3c2C(=O)N(CCOC)C3)CC1 | 0.7 | 34 | 1 | 0.1 | 88*
CCC(C)(C)n1nnnc1C(C(C)C)N(Cc1ccco1)Cc1cc2cc3c(cc2[nH]c1=O)OCO3 (stereo unspecified) | 0.7 | 33 | 4 | 1 | -1
O=C(NCc1ccc2c(c1)OCO2)c1c(O)c2cccc3c2n(c1=O)CCC3 | 0.8 | 22 | 19 | 0.3 | 72*
COc1cc2[nH]c(=O)n(CCCCCC(=O)N3CCN(c4ccccc4)CC3)c(=O)c2cc1OC | 0.2 | 79* | 36 | 0.3 | 70*
O=C(CSc1ncnc2c1nnn2-c1ccc(F)cc1)NCC1CCCO1 (stereo unspecified) | 0.8 | 19 | 6 | 0.8 | 23
COc1cccc(NC(=O)c2cc(CN3C(=O)c4ccccc4C3=O)ccc2OC)c1 | nt | nt | 27 | nt | nt
NNC(=O)c1ccc(Cn2cc(Br)cn2)cc1 | nt | nt | 11 | nt | nt
COc1cccc(C2=NOC(C(=O)Nc3cc(OC)c(OC)c(OC)c3)C2)c1 (stereo unspecified) | 0.8 | 20 | 4 | 1.1 | -8
SMILES | CYP2C19 activ | CYP2C19 inhib | Measles CPE | CYP2C9 activ | CYP2C9 inh
NC(=O)c1ccc(-n2nnnc2SCC(=O)Nc2ccc(N3CCOCC3)c(Cl)c2)cc1 | 1 | 1 | 32* | 0.9 | 6
CC(C)C1N(C(=O)CN2CCCC2)CCN1S(=O)(=O)c1ccccc1 (stereo unspecified) | 0.9 | 6 | 5 | 1 | -1
CC1CCCC(NC(=O)c2cn(C)c3ccc(S(=O)(=O)N4CCCC4)cc3c2=O)C1C (stereo unspecified) | 0.8 | 16 | 2 | 0.3 | 73*
Oc1c(I)cc(Cl)c2cccnc12 | nt | nt | 17 | nt | nt
CCOC(=O)CSC1=C(C#N)C(c2ccc(C)s2)CC(=O)N1 (stereo unspecified) | 0.3 | 72* | 19 | 0 | 96*
COc1cc(CCC(=O)N2CCN(S(=O)(=O)c3ccc(C)c(C)c3)CC2)cc(OC)c1OC | 0.4 | 56* | 16 | 0.6 | 45
